Measurements taken from PubChem BioAssay (Tox21).
Inconclusive results are not listed. Calls of active or inactive are those of the source. Unless noted, calls follow the shape of the full dose curve.

Experiments:
[1] = Nuclear factor erythroid 2-related factor 2/antioxidant responsive element (Nrf2/ARE) small molecule agonists: qHTS cell viability counter screen in human keratinocytes (AID 1919968; active = well fitted curve in the direction sought with a large enough effect in the repeat runs; an effect the other way counts as inactive or inconclusive; also: nearly all actives have a fitted effect of over 55% in size; also: potency is read from the fitted curve at half-maximal effect)
Procedure, shortened: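 Cells of the KeratinoSens line were plated at 1,500 per well and left for 5 h before compound transfer from DMSO stocks. After a 23 h incubation (37 C, 5% CO2), CellTiter-Fluor was added. Signal was taken as fluorescence intensity 1 h later.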

[2] = Nuclear factor erythroid 2-related factor 2/antioxidant responsive element (Nrf2/ARE) small molecule agonists: luciferase reporter gene qHTS assay in human keratinocytes (AID 1919969); also: nearly all actives have a fitted effect of over 35% in size; also: potency is read from the fitted curve at half-maximal effect
[3] = target: KiSS-1 receptor (Homo sapiens) (UniProt Q969F8); experiment: Human kisspeptin (KISS1R) small molecule agonists, calcium flux assay in KISS1R-HEK293 cells (AID 1920064; active = well fitted curve in the direction sought with a large enough effect in the repeat runs; an effect the other way counts as inactive or inconclusive)
Sequence of KiSS-1 receptor (Homo sapiens) (Q969F8 whole entry, looked up): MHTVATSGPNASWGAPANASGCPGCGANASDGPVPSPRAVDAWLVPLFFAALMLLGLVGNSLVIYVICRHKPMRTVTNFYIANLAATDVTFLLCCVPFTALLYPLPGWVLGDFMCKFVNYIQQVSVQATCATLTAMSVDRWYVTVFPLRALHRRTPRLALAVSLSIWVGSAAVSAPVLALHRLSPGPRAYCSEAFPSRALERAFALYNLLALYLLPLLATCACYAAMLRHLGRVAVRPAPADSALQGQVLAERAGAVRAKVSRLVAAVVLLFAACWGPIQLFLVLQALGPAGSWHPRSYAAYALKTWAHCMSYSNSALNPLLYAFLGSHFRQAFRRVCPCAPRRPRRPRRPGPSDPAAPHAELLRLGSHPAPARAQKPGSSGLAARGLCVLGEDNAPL
Procedure, shortened: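 Cell line: HEK293, stable human KISS1R. Dye loading 1 h at 37 C after 18 h culture. Read: kinetic fluorescence, 480/540 nm, 3 min at 1 s intervals.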

[4] = G protein-coupled receptor (GPCR) small molecule agonists, calcium flux assay: HEK293 wild type cell line counter screen (AID 1920065)
Procedure, shortened: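 Tox21 10K compounds, 15 concentrations each in triplicate, pin-transferred in DMSO onto dye-loaded cells; kinetic read at 480/540 nm for 3 min, 1 s intervals.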

[5] = p53 small molecule agonists, cell-based qHTS assay with human liver microsomes (AID 1963577); also: potency is read from the fitted curve at half-maximal effect;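 as to activation: p53 response element beta-lactamase reporter cells with liver microsomes plus NADPH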
Procedure, shortened: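 Steps: plate p53RE-bla cells, incubate 5 h at 37 C; add compound in DMSO; add microsomes (0.5 mg/mL final) and NADPH (0.5 mg/mL final); incubate 16 h at 37 C; add LiveBLAzer, 2 h RT; read fluorescence.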

[6] = p53 small molecule agonists, cell-based qHTS assay with rat liver microsomes (AID 1963578)
Procedure, shortened: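 Metabolic activation is supplied by rat liver microsomes with NADPH (each 0.5 mg/mL final). p53RE-bla cells incubate with compound 16 h at 37 C; reporter activity is measured by LiveBLAzer fluorescence.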

[7] = p53 small molecule agonists, cell-based qHTS assay with human liver microsomes: qHTS cell viability counter screen (AID 1963579); also: nearly all actives have a fitted effect of over 45% in size; also: potency is read from the fitted curve at half-maximal effect
Procedure, shortened: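 After the 460/530 nm beta-lactamase read, CellTiter-Glo was added to the same wells and luminescence measured after 30 min at room temperature, giving viability of p53RE-bla cells treated 16 h with compounds plus microsomes and NADPH.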

[8] = p53 small molecule agonists, cell-based qHTS assay with rat liver microsomes: qHTS cell viability counter screen (AID 1963580); also: nearly all actives have a fitted effect of over 45% in size
Procedure, shortened: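 Cytotoxicity counter screen: intracellular ATP measured by CellTiter-Glo luminescence in the same wells as the beta-lactamase reporter read, on HCT-116 p53RE-bla cells exposed 16 h at 37 C to compounds with rat liver microsomes and NADPH, each 0.5 mg/mL final.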

[9] = p53 small molecule agonists, cell-based qHTS assay: qHTS cell viability counter screen (AID 1963581); also: nearly all actives have a fitted effect of over 45% in size
Procedure, shortened: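 ATP content measured by luminescence in HCT-116 p53RE-bla cells treated 16 h at 37 C, same wells as the reporter screen.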

[10] = p53 small molecule agonists, cell-based qHTS assay (AID 1963582; active = well fitted activation curve with a large enough effect in the signal ratio in the repeat runs, not every such curve was filed as active; the % refers to the signal ratio)
Procedure, shortened: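 16 h compound exposure (37 C) of p53 response element–bla cells, preceded by 5 h recovery at 37 C/5% CO2; read-out via LiveBLAzer B/G FRET substrate, 2 h RT, fluorescence intensity.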

[11] = target: 5-hydroxytryptamine receptor 2A (Homo sapiens) (UniProt P28223); experiment: 5-hydroxytryptamine receptor 2A (HTR2A) small molecule agonists, cell-based qHTS assay (AID 1963587); also: nearly all actives have a fitted effect of over 30% in size; also: potency is read from the fitted curve at half-maximal effect
Sequence of 5-hydroxytryptamine receptor 2A (Homo sapiens) (P28223 whole entry, looked up): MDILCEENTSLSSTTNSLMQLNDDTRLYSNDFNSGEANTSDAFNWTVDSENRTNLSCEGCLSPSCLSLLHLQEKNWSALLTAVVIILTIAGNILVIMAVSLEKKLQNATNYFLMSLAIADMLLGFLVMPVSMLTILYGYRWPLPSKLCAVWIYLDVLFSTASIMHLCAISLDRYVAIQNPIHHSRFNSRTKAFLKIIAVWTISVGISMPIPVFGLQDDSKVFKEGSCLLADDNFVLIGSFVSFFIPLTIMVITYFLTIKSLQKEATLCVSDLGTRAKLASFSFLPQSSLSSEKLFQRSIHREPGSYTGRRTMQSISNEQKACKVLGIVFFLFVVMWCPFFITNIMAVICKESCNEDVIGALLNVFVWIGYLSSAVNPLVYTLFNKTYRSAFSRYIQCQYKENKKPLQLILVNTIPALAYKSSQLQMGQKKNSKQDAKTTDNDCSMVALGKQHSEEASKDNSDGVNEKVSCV
Procedure, shortened: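 CHO cells stably expressing human HTR2A, plated 18 h, loaded with calcium dye 1 h at 37 C. Agonist mode: compounds added and intracellular calcium fluorescence recorded kinetically for 2 min at 1 sec intervals.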

[12] = target: Muscarinic acetylcholine receptor M1 (Homo sapiens) (UniProt P11229); experiment: Cholinergic receptor muscarinic 1 (CHRM1) small molecule antagonists, cell-based qHTS assay (AID 1963588); also: nearly all actives have a fitted effect of over 40% in size; also: potency is read from the fitted curve at half-maximal effect
Sequence of Muscarinic acetylcholine receptor M1 (Homo sapiens) (P11229 whole entry, looked up): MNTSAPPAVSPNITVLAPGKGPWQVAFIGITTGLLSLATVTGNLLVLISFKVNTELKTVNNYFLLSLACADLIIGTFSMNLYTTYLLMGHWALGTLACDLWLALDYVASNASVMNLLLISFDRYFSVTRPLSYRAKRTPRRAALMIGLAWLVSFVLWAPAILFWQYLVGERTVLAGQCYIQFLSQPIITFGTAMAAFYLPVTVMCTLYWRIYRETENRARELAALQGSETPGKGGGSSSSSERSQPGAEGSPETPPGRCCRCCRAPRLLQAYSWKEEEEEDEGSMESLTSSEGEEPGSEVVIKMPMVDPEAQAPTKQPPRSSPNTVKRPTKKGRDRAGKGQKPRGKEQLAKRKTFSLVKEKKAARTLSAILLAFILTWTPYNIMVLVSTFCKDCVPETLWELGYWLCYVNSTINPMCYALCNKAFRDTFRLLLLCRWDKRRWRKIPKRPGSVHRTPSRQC
Procedure, shortened: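 Compounds were tested at 15 concentrations in three independent runs. Dye-loaded CHRM1-CHO cells were exposed 5 min at room temperature before stimulation by acetylcholine added at 50nM. Intracellular calcium was read kinetically on FDSS for 3 min.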

[13] = target: Muscarinic acetylcholine receptor M1 (Homo sapiens) (UniProt P11229); experiment: Cholinergic receptor muscarinic 1 (CHRM1) small molecule agonists, cell-based qHTS assay (AID 1963589); also: nearly all actives have a fitted effect of over 35% in size
Procedure, shortened: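 Homogeneous fluorescence calcium flux, agonist mode. Human M1-expressing CHO cells; compound dosed at 15 concentrations, three independent runs; signal sampled every 1 sec.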

[14] = cAMP Responsive Elements (CRE) small molecule agonists, cell-based qHTS assay (AID 1963590)
Procedure, shortened: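 HEK 293T cells stably bearing CRE-bla were plated at 2,000 cells per well and rested 18 h. Compounds, positive controls or DMSO were added for 3 h at 37 C. LiveBLAzer B/G substrate was then loaded for 2 h at room temperature.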

[15] = cAMP Responsive Elements (CRE) small molecule antagonists, cell-based qHTS assay (AID 1963591; active = well fitted inhibition curve with a large enough effect in the signal ratio in the repeat runs, not every such curve was filed as active; the % refers to the signal ratio)
Procedure, shortened: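 First, CRE-bla HEK293T cells settled 18 h at 37 C. Next, compound and 0.25 uM final NKH477 were applied for 3 h. Last, LiveBLAzer B/G substrate was loaded for 2 h at room temperature.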

[16] = target: Beta-2 adrenergic receptor (Homo sapiens) (UniProt P07550); experiment: Adrenergic beta2 receptor (ADRB2) small molecule antagonists, cell-based qHTS assay (AID 1963592); also: series mostly up to about 92 µM; nearly all actives have a fitted effect of over 50% in size
Sequence of Beta-2 adrenergic receptor (Homo sapiens) (P07550 whole entry, looked up): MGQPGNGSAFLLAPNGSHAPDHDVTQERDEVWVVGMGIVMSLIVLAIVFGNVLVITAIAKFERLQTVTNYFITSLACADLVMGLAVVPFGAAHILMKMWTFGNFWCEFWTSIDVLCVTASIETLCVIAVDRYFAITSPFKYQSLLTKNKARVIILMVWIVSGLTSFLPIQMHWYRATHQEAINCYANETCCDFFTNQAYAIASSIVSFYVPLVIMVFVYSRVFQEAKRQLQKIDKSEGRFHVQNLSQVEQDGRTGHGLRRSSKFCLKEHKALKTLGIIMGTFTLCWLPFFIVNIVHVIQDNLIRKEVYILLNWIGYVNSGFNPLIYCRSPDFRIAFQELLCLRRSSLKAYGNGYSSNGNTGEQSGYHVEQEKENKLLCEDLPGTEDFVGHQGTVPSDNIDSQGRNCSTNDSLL
Procedure, shortened: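 Assay format: CHO-ADRB2 cells, 18-20hr seeding at 37C/5% CO2, then compound plus 1nM isoproterenol agonist mix for 0.5hr RT. Homogeneous time-resolved fluorescence cAMP detection after 1hr, expressed as 665/615 nm ratio.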

[17] = target: D(2) dopamine receptor (Homo sapiens) (UniProt P14416); experiment: Dopamine D2 receptor (DRD2) small molecule agonists, cell-based qHTS assay (AID 1963594); also: nearly all actives have a fitted effect of over 35% in size; also: potency is read from the fitted curve at half-maximal effect
Sequence of D(2) dopamine receptor (Homo sapiens) (P14416 whole entry, looked up): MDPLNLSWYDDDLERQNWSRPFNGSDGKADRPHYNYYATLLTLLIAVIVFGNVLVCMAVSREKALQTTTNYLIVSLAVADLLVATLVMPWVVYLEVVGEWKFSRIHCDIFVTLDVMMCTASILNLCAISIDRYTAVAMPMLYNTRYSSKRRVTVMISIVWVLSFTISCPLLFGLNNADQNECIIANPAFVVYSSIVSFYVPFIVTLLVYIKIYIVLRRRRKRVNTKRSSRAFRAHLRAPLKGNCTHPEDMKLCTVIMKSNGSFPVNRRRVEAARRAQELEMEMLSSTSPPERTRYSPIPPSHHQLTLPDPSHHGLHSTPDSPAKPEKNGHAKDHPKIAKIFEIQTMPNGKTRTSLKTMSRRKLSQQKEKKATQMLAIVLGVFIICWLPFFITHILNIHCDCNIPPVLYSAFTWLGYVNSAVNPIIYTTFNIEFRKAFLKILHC
Procedure, shortened: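 HEK293 cells stably expressing human DRD2, pre-treated with PDE inhibitor Ro20-1724 (0.1 mM final) and compound 10 min at room temperature, then stimulated with NKH477 (200nM […]) for 30 min. cAMP read by HTRF (665/620 nm).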

[18] = target: D(2) dopamine receptor (Homo sapiens) (UniProt P14416); experiment: Dopamine D2 receptor (DRD2) small molecule antagonists, cell-based qHTS assay (AID 1963595; active = well fitted inhibition curve with a large enough effect in the signal ratio in the repeat runs, with a control signal flat; the % refers to the signal ratio; also: potency is read from the fitted curve at half-maximal effect)
Procedure, shortened: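 Antagonism was scored as restored cAMP in HEK293-DRD2 cells. These cells were stimulated with 200 nM NKH477 and 12 nM quinpirole for 30 min at room temperature, in the presence of 0.1 mM Ro20-1724.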

[19] = target: Gonadotropin-releasing hormone receptor (Homo sapiens) (UniProt P30968); experiment: Human gonadotropin-releasing hormone receptor (GnRHR) small molecule agonists, calcium flux assay in GnRHR-HEK293 cells (AID 1920063); also: nearly all actives have a fitted effect of over 35% in size
Sequence of Gonadotropin-releasing hormone receptor (Homo sapiens) (P30968 whole entry, looked up): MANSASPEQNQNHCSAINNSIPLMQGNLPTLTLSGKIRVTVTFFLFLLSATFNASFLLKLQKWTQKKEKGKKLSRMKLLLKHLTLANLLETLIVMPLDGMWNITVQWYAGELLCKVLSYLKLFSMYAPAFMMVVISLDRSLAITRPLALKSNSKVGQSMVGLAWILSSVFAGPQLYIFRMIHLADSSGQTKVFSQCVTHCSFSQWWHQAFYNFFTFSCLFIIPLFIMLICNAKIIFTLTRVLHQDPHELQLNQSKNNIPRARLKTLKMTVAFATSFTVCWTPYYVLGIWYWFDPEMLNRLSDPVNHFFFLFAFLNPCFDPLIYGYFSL
Procedure, shortened: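 Compounds dissolved in DMSO are pin-transferred onto dye-loaded GnRHR-HEK293 cells, which were seeded 18 h before at 37 C/5% CO2. Calcium signal is read as fluorescence intensity at 1 s intervals for 3 min.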

[20] = target: 5-hydroxytryptamine receptor 2A (Homo sapiens) (UniProt P28223); experiment: 5-hydroxytryptamine receptor 2A (HTR2A) small molecule antagonists, cell-based qHTS assay (AID 1963586); also: nearly all actives have a fitted effect of over 45% in size
Procedure, shortened: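 CHO cells stably expressing human HTR2A were plated for 18 h at 37 C, then loaded with calcium dye for 1 h. Compounds were preincubated 5 min at room temperature before DOI (4 nM solution) was added. Kinetic fluorescence was read for 3 min.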

Measured: Potency

CNC(C)Cc1ccccc1OC (configuration not stated)
active: [11] 0.848 µM
not listed: [19] | [20]
inactive: all other assays above

COc1cc(CC(C)N)c(OC)cc1Br (configuration not stated)
active: [12] 17.3 µM | [17] 20 µM
not listed: [3] | [7] | [8] | [11] | [16]
inactive: all other assays above

COC(=O)c1ccccc1S(=O)(=O)NC(=O)N(C)c1nc(C)nc(OC)n1
not listed: [3] | [5] | [8] | [20]
inactive: all other assays above

O=C(O)c1cccc(Cl)c1
not listed: [3] | [5] | [6] | [10] | [13]
inactive: all other assays above

CSCCCN=C=S
active: [2] 61.1 µM
not listed: [3] | [8] | [11] | [17]
inactive: all other assays above

O=[Se]=O
not listed: [3] | [7] | [9] | [10] | [11] | [12] | [14]
inactive: all other assays above

CC(C)OC(=O)C(O)(c1ccc(Cl)cc1)c1ccc(Cl)cc1
inactive: [2] | [19] | [4] | [5] | [6] | [20] | [11] | [13] | [17]
active: [1] 30.6 µM | [7] 40.8 µM | [12] 13.3 µM

CC[N+]1(CCOC(=O)C(O)(c2ccccc2)c2ccccc2)CCCCC1
inactive: [1] | [2] | [19] | [4] | [7] | [8] | [9] | [14] | [15] | [16] | [18]

CC(C)(C)NCC(O)c1cc(Cl)c(N)c(C(F)(F)F)c1 (configuration not stated)
active: [18] 0.0084 µM
not listed: [9] | [10] | [13] | [14] | [16] | [19]
inactive: all other assays above

CNC(=O)Oc1ccc(N(C)C)c(C)c1
active: [2] 24.3 µM | [5] 10.2 µM
not listed: [6] | [9] | [17] | [19]
inactive: all other assays above

CC1(C)C(/C=C(\Cl)C(F)(F)F)C1C(=O)OC(C#N)c1cccc(Oc2ccccc2)c1 (configuration not stated)
not listed: [5] | [18] | [19] | [20]
inactive: all other assays above
